This is one part of a sample in which hits are shown more often than they occur.
VDR inh = vitamin D3 receptor (human) inhibition; VDR-SRC2-3 peptide fluorescence polarization, 2 h; actives 0.93% (n = 400,000); P11473; AID 504847; Potency, µM, usual class: inhibitors
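Signal is fluorescence polarization, reporting how far test compounds block the interaction of VDR with the SRC2-3 coregulator peptide after a 2 h room-temperature incubation.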
12-LOX inh = inhibitors of human 12S-lipoxygenase ALOX12 | purified 12hLO, xylenol orange hydroperoxide absorbance | actives 1.1% (n = 580,000) | P18054 | Potency, µM (doses to about 108 µM), usual class: inhibitors
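Purified human 12hLO (150 nM final) in 25 mM Hepes, 0.01% Triton X-100, pH 7.0 was preincubated 15 min at room temperature with compound. Then 40 uM arachidonic acid was added, 30 min. Hydroperoxide was read by Fe-XO absorbance ratio 573/405 nm.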
GRP78 ERSR act = induces the endoplasmic reticulum stress response in human glioma cells. actives 0.02% (n = 420,000). Potency, µM, usual class: activators. U87-MG GRP78 promoter luciferase reporter, 16 h. AID 602332; further: series mostly up to about 76 µM; nearly all actives have a fitted effect of over 35% in size
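Stably transfected U87-MG human glioma cells carrying a GRP78-based luminescent sensor were seeded at 1000 cells/well, pin-dosed with compounds and incubated 16 h. Luciferase reagent was then added, and end-point luminescence was read after 10 min at room temperature.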
G9a inh = blocks human histone lysine methyltransferase G9a; Q96KQ7; G9a H3K9 monomethylation, AlphaScreen, 2 h; Potency, µM (doses to about 102 µM), actives largely listed as inhibitors; actives 8.8% (n = 350,000); AID 504332; further: nearly all actives have a fitted effect of over 75% in size
Target sequence (Q96KQ7 913-1193 limits assumed): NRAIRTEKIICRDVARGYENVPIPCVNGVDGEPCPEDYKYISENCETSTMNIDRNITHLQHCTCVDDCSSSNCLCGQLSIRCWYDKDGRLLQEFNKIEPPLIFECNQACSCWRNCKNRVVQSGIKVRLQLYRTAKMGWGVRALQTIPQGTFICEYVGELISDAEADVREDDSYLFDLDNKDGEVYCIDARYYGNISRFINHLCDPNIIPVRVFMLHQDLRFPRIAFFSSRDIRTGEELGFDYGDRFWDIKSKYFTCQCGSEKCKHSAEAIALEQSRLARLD
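Using a bead-based AlphaScreen, monomethylated H3K9 product from 2 h room-temperature reactions (G9a 20 nM, peptide 500 nM, SAM 20 uM) was detected with 0.5 ug/mL rabbit anti-H3K9me1 antibody.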
Sfp inh = inhibitors of Bacillus subtilis Sfp phosphopantetheinyl transferase | Q9F4F7 | Biochemical Sfp PPTase activity, qHTS | Potency, µM, actives largely listed as inhibitors | actives 3.5% (n = 310,000);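 further: the enzyme is Sfp with the accession as filed and its product quenches rhodamine fluorescence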
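Sfp 15 nM + cpd, 15 min RT; start w/ rhodamine-CoA 5 uM, BHQ-2-YbbR 12.5 uM (final); 50 mM Hepes pH 7.6, 10 mM MgCl2, 0.01% NP-40, 0.01% BSA; read 525/598 nm at 0 and 30 min.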
Hits are given with their value; . = inactive; ? = inconclusive; / = not tested or not shown; [ ] = dose if it differs, or a comment. The call rests on the fitted dose curve; in most records, active means well fitted curve in the direction sought with a large enough effect; inconclusive means small, poorly fitted or top-dose-only effect, or another doubt; inactive means no such curve, though single readings can be large; an effect the other way counts as inactive or inconclusive.

SMILES	VDR inh	12-LOX inh	GRP78 ERSR act	G9a inh	Sfp inh
Cn1cccc1C(=O)NC(=O)CSc1cccc[n+]1[O-]	.	.	.	28µM	?
CC(C)(C)c1csc(NC(=O)C2CCN(c3ccc(C#N)cn3)CC2)n1	/	.	/	/	/
c1cncc(-c2cc(-n3ccnc3)ncn2)c1	.	44.7µM	.	.[0.501 µM]	79.4µM
O=C(Nc1cccc2ccccc12)O[C@@H]1CO[C@H]2[C@@H]1OC[C@@H]2n1nnnc1-c1ccc(-c2ccccc2)cc1	/	.	/	/	/
CCOC(=O)C1CCCN(Cc2ccc(O)c(OC)c2)C1 (stereo unspecified)	.	?	.	6.3µM	.
Cc1c(OCc2nn[nH]n2)ccc2c3c(c(=O)oc12)CCC(C)C3 (stereo unspecified)	.	?	.	50.1µM	.
O=C(CSc1nnnn1C1CCCC1)N1CCN(S(=O)(=O)c2ccc3ccccc3c2)CC1	/	.	/	/	/
COc1ccccc1NS(=O)(=O)c1cc(NC(=O)c2ccco2)ccc1N1CCOCC1	.	.	.	.	.
c1ccc(-c2nnnn2-c2ccccc2)cc1	.	.	.	/	.
O=C1c2ccccc2-c2onc3ccc(N4CCCC4)c1c23	?	?	.	10µM	40µM
CC1CCC(C(C)C)C(OC(=O)CSc2ccccc2C(=O)O)C1 (stereo unspecified)	/	.	/	/	/
COc1cc2c(cc1OC)C(CNC(=O)c1cccs1)N(C(=O)Nc1cccc(F)c1)CC2 (stereo unspecified)	/	.	/	/	/
Cc1nn2c(nnc3c(=O)n(-c4cc(Cl)cc(Cl)c4)ccc32)c1-c1ccccc1	/	.	/	/	/
O=C(O)CCN1C(=O)/C(=C\c2cccc(OCc3ccccc3)c2)SC1=S	?	.	.	?	.
CO[C@@H]1COCC[C@H]1NC1CCN(c2ncc3ccc(F)cc3n2)CC1	/	.	/	/	/
COc1ccc(-c2n[nH]c(C)c2-c2cc(OC)ccc2O)cc1	.	?	.	?	40µM
COc1ccc(N=Nc2nc3ccc(Br)cc3n2C)cc1	.	.	.	6.3µM	.
CCOC(=O)C(C)/C(C)=N/NC(N)=S (stereo unspecified)	.	.	.	?	40µM
C/C(=N\O)C(=O)C(CN1CCCCC1)CN1CCCCC1	.	.	.	0.89µM	.
CC(=O)N1CCC(C(=O)N2CCC3(CC2)NC(=O)N(c2ccccc2)N3)CC1	/	1.58µM	/	/	/
COc1ccc(S(=O)(=O)N/N=C\c2ccccc2F)cc1	.	.	.	40µM	.
COc1cccc(N2CCN(C(=O)C3CCN(S(=O)(=O)c4c(C)noc4C)CC3)CC2)c1	.	.	.	.	/
Cc1ccc(OCCSc2nc3ccccc3n2CC(=O)N2CCCCC2)cc1C	.	.	.	12.6µM	/
CN(C)c1ncc(C2=C(Cl)C(=O)C(N3CCCC3)=C(Cl)C2=O)s1	28µM	?	.	/	/
CN(C)c1ccc2c(c1)OC(N)=C(C#N)C2c1cccc(F)c1 (stereo unspecified)	.	/	.	44.7µM	?
SMILES	VDR inh	12-LOX inh	GRP78 ERSR act	G9a inh	Sfp inh
O=C(/C=C/c1ccccc1)N1CCC(c2nc3ccccc3o2)CC1	/	.	/	/	/
Cc1cccc(NC(=O)C(C)SCc2nc3sc(C)c(C)c3c(=O)[nH]2)n1 (stereo unspecified)	.	.	.	45µM	.
CCOC(=O)C1CCCN(C(c2ccccn2)c2c(C)[nH]c3ccccc23)C1 (stereo unspecified)	.	?	.	1.41µM	44.7µM
Cc1sc(NC(=O)c2nn(C)c(=O)c3ccccc23)nc1-c1ccc(F)cc1	/	.	/	/	/
NC(=O)N/N=C/c1ccc(N2CCOCC2)s1	.	.	.	3.2µM	79µM
Cc1ccccc1CC(=O)Nc1cc(C(C)(C)C)on1	.	5µM	.	.	.
O=C(CSCc1ccccc1Cl)NNC(=S)Nc1ccccc1	.	?	.	7.9µM	.
CCn1nnnc1SCC(=O)c1cccc(OC)c1	.	.	.	?	.
Cc1cc(C)n2c(Nc3ccc4c(c3)OCCO4)c(-c3ccc(Cl)cc3)nc2n1	.	?	.	.	/
O=C(O)/C=C/C(=O)Nc1ccc(C(=O)c2ccccc2)cc1	?	.	.	.	.
N[C@H](C(=O)O)[C@H](OCc1ccccc1)C(=O)O	.	.	.	/	?
COC(=O)c1ccc(/C=C/C(=O)c2ccc3cc(OC)ccc3c2)cc1	/	.	/	/	/
COc1ccc(NC(=O)CN2CCN(c3nc(-c4cccc(OC)c4)cs3)CC2)cc1	?	.	.	10µM	.
O=C(NCC1COc2ccccc2O1)c1nn(Cc2ccccc2)c(=O)c2ccccc12 (stereo unspecified)	/	.	/	/	/
COc1cc(CCN(C(C)=O)C2C(=O)Nc3ccccc3N=C2c2ccc3c(c2)OCO3)cc(OC)c1 (stereo unspecified)	/	2µM	.	/	/
Cc1ccc(F)cc1NC(=O)c1cc(-c2ccc[nH]2)n[nH]1	/	16µM	/	/	/
Cc1ccc2sc(NNC(=O)c3cc(-c4cccs4)nc4ccccc34)nc2c1C	/	.	/	32µM	.
CC(=O)NC(NC(C)=O)C(Cl)Cl	/	.	/	/	/
CCn1c2ccccc2c2cc(Nc3cc(C)nc4ncnn34)ccc21	?	.	.	45µM	.
Cc1nnc(NNS(=O)(=O)c2ccc(Cl)cc2)[nH]c1=O	.	?	.	7.9µM	45µM
CCCCCCNC(=O)C(C#N)c1nc2ccccc2nc1N(CC)CC (stereo unspecified)	/	.	/	/	/
S=c1[nH]nc(Cc2ccccc2)n1Cc1ccco1	.	35.5µM	.	?	.
COc1ccc(NC(=O)CN(C)C(=O)Cc2ccc(S(=O)(=O)N3CCOCC3)s2)cc1	.	.	.	39.8µM	/
CC(=O)Nc1ccc(S(=O)(=O)N/N=C/c2cccnc2)cc1	.	.	.	/	.
C=CCc1cc(Cl)ccc1OCCNCCCOC	.	.	.	20µM	.
COc1ccc(-n2nnnc2C2CCN(S(=O)(=O)c3cc(OC)ccc3OC)CC2)cc1	/	.	/	/	/
Cc1cccc(C)c1-c1cc(C(=O)N2CCOCC2)c2cnn(C)c2n1	/	.[6.33 µM]	/	/	/
Cc1ccc2cc(C(c3nnnn3C3CCCC3)N(Cc3ccco3)Cc3cccs3)c(=O)[nH]c2c1 (stereo unspecified)	.	?	.	28µM	.
O=C(NC(=S)Nc1ccccc1)c1ccc(Br)o1	?	.	.	?	.
Cn1nnnc1Sc1ccc(S(=O)(=O)N2CCCCC2)cn1	/	.	/	/	/

Compound activity (PubChem BioAssay)
